Here are results for five compounds from PubChem BioAssay.

The subject of assay [1] is Human papillomavirus type 1a protein E7 (residues 44-93). The experiment in a line: small molecules binding HPV E7 44-93 – biochemical, small-molecule microarray, residues 44-93, 635 nm fluorescence, primary screen (AID 1108).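 Note: E7 fragment applied at 1 µg/mL in TBST for 1 h at 4 C; score combines spot fluorescence with its signal to noise ratio.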 The note with it: fluorescence 635 nm, higher = more signal.
Assay [2] can be described thus: hepatitis C replication reporter changes, two-sided – Huh7 cells, luciferase reporter, HCV replication inhibitor project, primary screen (AID 1109).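 Note: huh7 hepatoma cells harbouring a luciferase neomycin HCV replicon reporter; luciferase luminescence as measure of HCV replicon replication; test concentration not given here.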 The note with it: Huh7 HCV replicon luciferase reporter, 48 h; higher = more signal. A general note: A reporter such as luciferase makes a cellular process visible.
Assay [3] concerns the target Left-right determination factor 2 (Homo sapiens) (UniProt O00292). The experiment in a line: small molecules binding LEFTY2 protein – biochemical, small-molecule microarray, 635 nm fluorescence scan, primary screen (AID 1110). The note with it: higher = more signal.
In assay [4] the target is Calmodulin-1 (Homo sapiens) (UniProt P0DP23). The experiment in a line: small molecules binding calmodulin-1 with EGTA – biochemical, small-molecule microarray, Cy5-labelled CALM1, profiling panel (AID 1111).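 Note: labelled calmodulin applied in Tris saline Tween buffer holding calcium plus EGTA and DTT.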 Conditions: Cy5-CALM1 binding fluorescence, higher = more signal.
Assay [5] shares this target. The experiment in a line: small molecules binding Ca-loaded calmodulin-1 – biochemical, small-molecule microarray, Cy5-labelled CALM1, plus calcium, artefact control for SMM control-protein annotation, profiling panel (AID 1112).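 Note: score merges spot fluorescence with signal to noise from triplicate slides.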 Conditions: Cy5-CALM1 binding fluorescence, higher = more signal.
A short description of assay [6]: probe aWnt5a binding to arrayed compounds – biochemical, biotinylated probe, 635/667 nm fluorescence, primary screen (AID 1113).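 Note: score merges 667 nm fluorescence intensity with signal-to-noise per printed feature.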 Conditions: small-molecule microarray, higher = more signal.
The nature of assay [7]: probe aShh binding to arrayed compounds – biochemical, biotinylated probe, 635/667 nm fluorescence, primary screen (AID 1114).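 Note: probe is biotin-labelled aShh protein from a stem cell growth factor screen; measures binding of labelled protein to compounds printed on the slide; score merges feature fluorescence at 667 nm with signal-to-noise.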 The note with it: small-molecule microarray, higher = more signal.
Assay [8] in a line: probe aNog binding to arrayed compounds – biochemical, biotinylated probe, 635/667 nm fluorescence, primary screen (AID 1115).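 Note: probe is biotinylated aNog protein used at 0.15 µg/mL for 1 h at 4 C; z-score combines 667 nm fluorescence of each spot with its signal to noise.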 Conditions: small-molecule microarray, higher = more signal.
The target in assay [9] is Torsin-1A-interacting protein 1 (Homo sapiens) (UniProt Q5JTV8). The experiment in a line: compound microarray binding of lysate hLAP1 – cell lysate, small-molecule microarray, COS7 lysate, 635/667 nm fluorescence, primary screen (AID 1116). Conditions: 635 nm fluorescence, higher = more signal.
Assay [10] has as its target Alpha-bungarotoxin (Bungarus multicinctus) (UniProt P60615). The experiment in a line: compounds binding labelled alpha-BTX control protein – biochemical, small-molecule microarray, Alexa647 label, 635/667 nm fluorescence, artefact control for SMM control protein annotation, profiling panel (AID 1117). The note with it: alpha-BTX-A647 binding fluorescence, higher = more signal.

A further assay concerns the target Albumin (Bos taurus) (UniProt P02769). The experiment in a line: compounds binding labelled BSA control protein – biochemical, small-molecule microarray, Alexa647 label, 635/667 nm fluorescence, artefact control for SMM control protein annotation, profiling panel (AID 1118).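 Note: score merges 667 nm emission intensity and signal-to-noise per printed compound spot.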 Conditions: BSA-A647 binding, fluorescence 635 nm, higher = more signal.
Assay [11] in a line: probe aXIP binding to arrayed compounds – biochemical, NeuroSMM set, 635/667 nm fluorescence, primary screen (AID 1119).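 Note: probe is the protein aXip251-270 applied at 1 µg/mL to compound-printed slides; binding of probe to printed compounds measured as 667 nm fluorescence plus signal to noise.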 Conditions: small-molecule microarray, higher = more signal, called active from +8 up or from −8 down.
A short description of assay [12]: probe aNOTCH3 binding on compound microarray – biochemical, small-molecule microarray, 635/667 nm fluorescence, primary screen (AID 1120).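 Note: probe is a biotin-tagged antibody raised against NOTCH3 rather than NOTCH3 protein; score merges spot fluorescence near 667 nm with spot signal to noise.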 Conditions: higher = more signal.
The nature of assay [13]: probe aNOTCH2 binding on compound microarray – biochemical, small-molecule microarray, 635/667 nm fluorescence, primary screen (AID 1121).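 Note: score merges feature fluorescence read at 667 nm with its signal to noise.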 The note with it: higher = more signal.
For assay [14], the target named is Carbonic anhydrase 2 (Homo sapiens) (UniProt P00918). The experiment in a line: compounds binding carbonic anhydrase 2 – biochemical, small-molecule microarray, Alexa647-labelled CAII, profiling panel (AID 1122). Conditions: CAII-A647 binding fluorescence, higher = more signal.
Assay [15] in a line: COS7 lysate on small-molecule microarray, probe aHis, 635 nm (AID 1123).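 Note: z-score combines 667nm fluorescence intensity with signal-to-noise per printed compound spot.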 Conditions: COS7 cell lysate, fluorescence, higher = more signal.
Assay [16] is described as follows: probe aLAP1 signal on lysate-treated microarray – cell lysate, small-molecule microarray, COS7 lysate, primary screen (AID 1124).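 Note: lysate comes from COS7 cells expressing LAP1 and is applied at 0.3 µg/mL; score merges spot fluorescence near 667 nm with signal-to-noise over triplicate slides.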 Conditions: probe aLAP1, fluorescence, higher = more signal.
The next assay concerns Sam68 (KHDRBS1). The experiment in a line: compounds binding KHDRBS1 protein – biochemical, small-molecule microarray, 635 nm fluorescence, primary screen (AID 1125).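 Note: score merges 667 nm channel intensity with signal to noise over triplicate slides.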 Conditions: higher = more signal.
For assay [17], the system named is Chordin-like protein 2 (CHRDL2). The experiment in a line: compounds binding chordin-like 2 – biochemical, small-molecule microarray, 635 nm fluorescence, primary screen (AID 1126).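 Note: printed compound slides probed with Chrdl2 protein at 4 µg/mL for 1 h at 4 C; score merges 667 nm emission intensity with signal to noise over three replicate slides.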 The note with it: fluorescence 635 nm, higher = more signal.
Assay [18] has as its target Concanavalin-A (Canavalia ensiformis) (UniProt P02866). The experiment in a line: compounds binding concanavalin A lectin – biochemical, small-molecule microarray, Alexa647 label, 635 nm, artefact control for SMM control protein annotation, primary screen (AID 1127).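 Note: z combines 667 nm emission intensity with signal-to-noise across three replicate slides.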 The note with it: ConA-A647 binding fluorescence, higher = more signal.

Active and inactive are the calls of the source.

Left-right determination factor 2 (Homo sapiens), sequence (O00292 whole entry, looked up): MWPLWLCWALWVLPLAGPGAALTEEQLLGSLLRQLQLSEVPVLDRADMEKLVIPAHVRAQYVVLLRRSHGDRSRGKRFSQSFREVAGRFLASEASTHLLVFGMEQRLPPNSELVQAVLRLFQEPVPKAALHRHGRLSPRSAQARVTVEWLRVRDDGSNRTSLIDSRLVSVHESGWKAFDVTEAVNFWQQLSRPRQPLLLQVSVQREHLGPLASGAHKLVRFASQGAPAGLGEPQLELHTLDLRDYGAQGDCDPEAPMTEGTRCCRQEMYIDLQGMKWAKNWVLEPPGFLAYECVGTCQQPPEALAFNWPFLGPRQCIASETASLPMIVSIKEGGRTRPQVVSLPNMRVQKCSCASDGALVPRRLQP
Concanavalin-A (Canavalia ensiformis), sequence (P02866 whole entry, looked up): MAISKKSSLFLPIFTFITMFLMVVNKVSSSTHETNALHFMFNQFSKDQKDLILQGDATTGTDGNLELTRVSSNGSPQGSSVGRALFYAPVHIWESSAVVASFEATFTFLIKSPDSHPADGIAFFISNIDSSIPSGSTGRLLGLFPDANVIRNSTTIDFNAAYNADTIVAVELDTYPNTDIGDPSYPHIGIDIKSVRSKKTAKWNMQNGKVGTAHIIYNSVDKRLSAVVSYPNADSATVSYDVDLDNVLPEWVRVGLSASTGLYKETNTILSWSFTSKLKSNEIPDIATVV
Albumin (Bos taurus), sequence (P02769 whole entry, looked up): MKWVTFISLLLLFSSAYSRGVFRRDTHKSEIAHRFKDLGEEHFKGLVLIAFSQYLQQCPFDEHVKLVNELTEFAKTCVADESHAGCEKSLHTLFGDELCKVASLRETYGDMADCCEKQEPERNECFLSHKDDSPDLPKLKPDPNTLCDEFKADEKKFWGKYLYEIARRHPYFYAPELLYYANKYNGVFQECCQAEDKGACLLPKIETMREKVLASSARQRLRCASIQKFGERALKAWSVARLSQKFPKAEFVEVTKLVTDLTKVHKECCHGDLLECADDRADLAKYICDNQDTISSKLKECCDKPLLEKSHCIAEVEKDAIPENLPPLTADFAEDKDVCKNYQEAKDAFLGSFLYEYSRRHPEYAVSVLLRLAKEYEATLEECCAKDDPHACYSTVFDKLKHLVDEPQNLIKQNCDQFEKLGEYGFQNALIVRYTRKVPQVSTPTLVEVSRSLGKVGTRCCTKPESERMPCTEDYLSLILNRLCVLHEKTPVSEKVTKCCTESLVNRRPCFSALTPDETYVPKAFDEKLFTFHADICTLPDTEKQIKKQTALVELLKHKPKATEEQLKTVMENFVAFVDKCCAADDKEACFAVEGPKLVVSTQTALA
Alpha-bungarotoxin (Bungarus multicinctus), sequence (P60615 whole entry, looked up): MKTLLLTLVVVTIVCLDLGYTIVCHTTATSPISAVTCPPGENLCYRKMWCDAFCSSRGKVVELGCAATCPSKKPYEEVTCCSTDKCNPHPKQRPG
Torsin-1A-interacting protein 1 (Homo sapiens), sequence (Q5JTV8 whole entry, looked up): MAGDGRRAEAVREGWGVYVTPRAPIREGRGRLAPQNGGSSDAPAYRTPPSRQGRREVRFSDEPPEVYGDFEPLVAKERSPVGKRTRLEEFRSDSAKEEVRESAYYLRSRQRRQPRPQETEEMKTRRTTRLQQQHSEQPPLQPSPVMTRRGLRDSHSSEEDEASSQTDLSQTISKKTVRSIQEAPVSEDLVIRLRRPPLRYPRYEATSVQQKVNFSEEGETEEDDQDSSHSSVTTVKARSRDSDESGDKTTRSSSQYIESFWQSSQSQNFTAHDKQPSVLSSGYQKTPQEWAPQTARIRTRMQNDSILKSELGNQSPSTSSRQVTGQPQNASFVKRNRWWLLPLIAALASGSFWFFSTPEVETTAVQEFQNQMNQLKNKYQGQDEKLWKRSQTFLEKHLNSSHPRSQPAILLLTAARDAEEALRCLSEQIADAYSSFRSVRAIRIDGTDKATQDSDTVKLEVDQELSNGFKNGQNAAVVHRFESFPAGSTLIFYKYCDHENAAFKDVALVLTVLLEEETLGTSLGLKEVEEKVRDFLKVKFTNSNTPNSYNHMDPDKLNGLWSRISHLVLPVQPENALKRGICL

For the compound `COCCOC(=O)N1C(=O)[C@@]2(c3cc(C#CCNC(N)=O)ccc31)[C@H](c1ccc(OCCO)cc1)N1[C@H](c3ccccc3)[C@H](c3ccccc3)OC(=O)[C@H]1[C@@H]2C(=O)N1CCCCCCC1`, the composite z-score in assay [1] is 0.853; in assay [3] it was -0.11; in assay [4], 0.914; in [5] it was 0.966; in [6], -0.027; in assay [7], 0.485. For the same compound, the composite z-score is 0.401 in [8]; 0.242 in assay [9]; 1.24 in assay [10]; -0.208 in the assay with Albumin (Bos taurus); 0.255 in [12]; -0.0059 in [13]. Moreover, the composite z-score in assay [14] was found to be 0.174; in assay [15], 0.043; in [16], 0.332; in the assay with Sam68 (KHDRBS1), 0.82; in [17] it was 0.137; in [18] it was 0.669. In [2], the z-score was determined as 0.225. Besides, the composite Z-score in assay [11] was -0.333 (inactive).

Take `CC(c1ccccc1)C(O)C1C=CC2C(=O)N(C)C(=O)C2N1N(c1ccccc1)c1ccccc1` (stereo not given): the composite z-score in [1] is -0.304; in assay [3], -0.789; in [4] it was 1.08; in assay [5], 0.723; in assay [6] it was -0.0057; in [7] it was 0.809. The composite z-score in assay [8] is 0.332; in assay [9], 0.765; in [10] it was -0.212; with Albumin (Bos taurus), 0.867; in assay [12] it was 0.207; in assay [13] it was 0.0605. Further, the composite z-score is 0.507 in assay [14]; 1.57 in assay [15]; 0.19 in assay [16]; 0.431 in the assay on Sam68 (KHDRBS1); -0.852 in assay [17]; -0.597 in assay [18]. Besides, the z-score in assay [2] was found to be 0.37. The composite Z-score in assay [11] is 0.543 (inactive).

For the compound `C[N+](C)(C)CCCC[C@@H]1NC(=O)[C@H]2C[C@@H](C(=O)NCc3ccc(F)cc3)[C@@H](c3cccc(OCCO)c3)N2C1=O`, the composite z-score was 0.276 in assay [1]; 0.503 in [3]; 0.884 in assay [4]; 0.869 in assay [5]; -0.0522 in assay [6]; -0.0904 in [7]. Besides, the composite z-score was 0.0519 in assay [8]; 1.42 in [9]; 1.15 in assay [10]; 0.392 with Albumin (Bos taurus); -0.0328 in assay [12]; -0.179 in assay [13]. Besides, the composite z-score in assay [14] was 0.811; in assay [15] it was 1.48; in [16] it was 0.633; with Sam68 (KHDRBS1), 1.15; in assay [17], 0.864; in assay [18], 1.08. This compound also showed a z-score in assay [2] of 0.328. Besides, the composite Z-score in assay [11] is 1.57 (inactive).

As for `C=C(COC)/C(=C/C[C@@H](OC(=O)c1ccncc1)c1ccc(OCCO)cc1)c1cc(C(=O)OC)ccc1OC`, the composite z-score in assay [1] was 0.355; in assay [3], -0.428; in assay [4], 0.947; in assay [5] it was -0.777; in assay [6], -0.175; in assay [7] it was -0.0146. For the same compound, the composite z-score in [8] was 0.475; in [9], 1.45; in [10], 2.04; with Albumin (Bos taurus), 0.655; in assay [12] it was 0.0631; in [13], -0.0784. Further, the composite z-score in [14] is 0.655; in [15], 1.61; in assay [16], 0.482; in the assay on Sam68 (KHDRBS1) it was 1.3; in assay [17], -0.0659; in assay [18], 1.06. The z-score in assay [2] was -1.63. The composite Z-score in assay [11] was 0.345 (inactive).

As to `COc1cc2c(cc1OC)CN(C(=O)[C@H]1[C@@H]3C(=O)O[C@@H](c4ccccc4)[C@@H](c4ccccc4)N3[C@@H](c3ccccc3OCCO)[C@]13C(=O)Nc1ccc(C#CC4(O)CCCCCC4)cc13)CC2`, the composite z-score is -0.178 in assay [1]; 0.519 in assay [3]; 1.16 in assay [4]; -0.407 in [5]; 0.0676 in [6]; 0.0684 in [7]. Besides, the composite z-score was -0.356 in assay [8]; 1.02 in assay [9]; 1.83 in assay [10]; 0.168 with Albumin (Bos taurus); -0.0043 in assay [12]; -0.0211 in assay [13]. For the same compound, the composite z-score in [14] was determined as 0.314; in [15] it was 2.12; in [16] it was 0.982; in the assay with Sam68 (KHDRBS1), 1.3; in assay [17], 0.454; in assay [18] it was 1.13. Moreover, in [2], the z-score was -2.36. Moreover, in assay [11], the composite Z-score is 0.267 (inactive).
